Reference: the supplement of paper PMC10849652
Of roughly 7,900 targets only a part is listed; those with a hit were picked by preference. About 0.6% of all pairs of compound and target were hits. Values without a mark were called inactive.

What was measured:
Test in all cases: log2 fold change, soluble protein after heating vs DMSO (PISA); higher = thermal stabilisation; K562 cells, 10 uM, 30 min; active = over 0.2 and 3.5 SD of the protein, either way, in both replicates (recomputed)
IRAK-1-4 Inhibitor I = compound: C1COCCN1CCN2C3=CC=CC=C3N=C2NC(=O)C4=CC(=CC=C4)[N+](=O)[O-] [IRAK-1-4 Inhibitor I]
Method in brief: (§1)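 K562 cells at 2×10^6 cells/mL were given 10 μM compound for 30 min. Aliquots then went through 3 min of heating across 48°C-58°C, were pooled, and were extracted in PBS with 0.5% NP-40 at 4°C, and the supernatant after 21,000xg for 90 min was quantified by TMTpro 16plex LC-MS/MS with channel sums equalised. Thermal stability relative to control samples, from duplicates, is given as log2 fold change.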

ibrutinib = compound: C=CC(=O)N1CCC[C@@H](n2nc(-c3ccc(Oc4ccccc4)cc3)c3c(N)ncnc32)C1 [ibrutinib]
Method in brief: as §1

[1] = compound: CC(=O)c1cnc2ccc(-c3cc(Cl)c(O)c(Cl)c3)nc2c1N[C@H]1CC[C@H](CN(C)C)CC1
Method in brief: as §1

ralimetinib = compound: CC(C)(C)Cn1c(N)nc2ccc(-c3[nH]c(C(C)(C)C)nc3-c3ccc(F)cc3)nc21 [ralimetinib]
Method in brief: as §1

[2] = compound: CC(C)(O)CC(=O)NCCn1ccc2ncnc(Nc3ccc(Oc4cccc(C(F)(F)F)c4)c(Cl)c3)c21
Method in brief: as §1

[3] = compound: CC(C)C1=C2N=C(C=C(N2N=C1)NCC3=CC=CC=C3)NCCCCCCN
Method in brief: as §1

[4] = compound: CC(C)C[C@@H](C=O)NC(=O)[C@H](CC(C)C)NC(=O)[C@H](CC(C)C)NC(=O)OCc1ccccc1
Method in brief: as §1

pinometostat = compound: CC(C)N(C[C@H]1O[C@@H](n2cnc3c(N)ncnc32)[C@H](O)[C@@H]1O)[C@H]1C[C@@H](CCc2nc3cc(C(C)(C)C)ccc3[nH]2)C1 [pinometostat]
Method in brief: as §1

[5] = compound: CC1=C(C(CC(=O)N1)C2=CC=C(C=C2)C(F)(F)F)C(=O)NC3=C(C=C4C(=C3)C=NN4)F
Method in brief: as §1

[6] = compound: CC1=C(C2=C(C=C1)C(=O)C3=CC=CC=C3N2CCCN)C
Method in brief: as §1

Chain of UniProt Q9NXW9 (Q9NXW9 whole entry, looked up): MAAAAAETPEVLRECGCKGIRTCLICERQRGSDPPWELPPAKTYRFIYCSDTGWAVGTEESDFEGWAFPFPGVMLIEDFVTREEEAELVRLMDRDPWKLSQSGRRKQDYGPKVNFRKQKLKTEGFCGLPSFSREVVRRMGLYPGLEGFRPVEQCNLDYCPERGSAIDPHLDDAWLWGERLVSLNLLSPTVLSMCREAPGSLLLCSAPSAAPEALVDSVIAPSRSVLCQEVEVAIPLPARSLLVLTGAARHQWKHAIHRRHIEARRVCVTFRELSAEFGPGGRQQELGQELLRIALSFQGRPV
Chain of UniProt Q9UEY8 (Q9UEY8 whole entry, looked up): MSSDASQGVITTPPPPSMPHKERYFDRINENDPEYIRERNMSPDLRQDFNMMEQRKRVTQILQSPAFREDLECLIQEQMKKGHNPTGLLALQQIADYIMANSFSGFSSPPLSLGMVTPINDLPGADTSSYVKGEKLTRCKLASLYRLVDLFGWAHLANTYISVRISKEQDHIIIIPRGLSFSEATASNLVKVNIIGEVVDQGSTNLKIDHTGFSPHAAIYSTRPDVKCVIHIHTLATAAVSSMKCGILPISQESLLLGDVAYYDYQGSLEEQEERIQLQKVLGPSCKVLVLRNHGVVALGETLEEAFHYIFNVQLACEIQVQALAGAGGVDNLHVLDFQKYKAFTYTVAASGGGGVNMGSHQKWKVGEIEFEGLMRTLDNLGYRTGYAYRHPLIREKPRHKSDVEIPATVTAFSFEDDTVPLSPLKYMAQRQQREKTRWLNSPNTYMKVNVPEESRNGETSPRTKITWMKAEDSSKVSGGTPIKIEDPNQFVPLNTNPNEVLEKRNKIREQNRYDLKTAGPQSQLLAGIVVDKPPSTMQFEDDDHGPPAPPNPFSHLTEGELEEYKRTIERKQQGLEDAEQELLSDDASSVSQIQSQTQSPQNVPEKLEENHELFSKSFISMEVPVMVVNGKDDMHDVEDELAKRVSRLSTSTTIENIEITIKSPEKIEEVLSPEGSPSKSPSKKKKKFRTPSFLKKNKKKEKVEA
Chain of UniProt Q8N2F6 (Q8N2F6 whole entry, looked up): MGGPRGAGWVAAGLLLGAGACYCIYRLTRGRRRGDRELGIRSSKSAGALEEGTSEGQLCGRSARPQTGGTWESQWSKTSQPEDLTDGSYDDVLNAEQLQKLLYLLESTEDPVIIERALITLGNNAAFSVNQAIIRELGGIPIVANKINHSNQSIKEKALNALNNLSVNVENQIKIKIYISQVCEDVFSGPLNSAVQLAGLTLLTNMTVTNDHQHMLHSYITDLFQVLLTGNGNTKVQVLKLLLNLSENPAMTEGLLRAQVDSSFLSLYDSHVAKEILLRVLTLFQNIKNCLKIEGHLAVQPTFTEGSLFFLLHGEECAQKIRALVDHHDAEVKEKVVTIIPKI
Chain of UniProt Q9H0E9 (Q9H0E9 whole entry, looked up): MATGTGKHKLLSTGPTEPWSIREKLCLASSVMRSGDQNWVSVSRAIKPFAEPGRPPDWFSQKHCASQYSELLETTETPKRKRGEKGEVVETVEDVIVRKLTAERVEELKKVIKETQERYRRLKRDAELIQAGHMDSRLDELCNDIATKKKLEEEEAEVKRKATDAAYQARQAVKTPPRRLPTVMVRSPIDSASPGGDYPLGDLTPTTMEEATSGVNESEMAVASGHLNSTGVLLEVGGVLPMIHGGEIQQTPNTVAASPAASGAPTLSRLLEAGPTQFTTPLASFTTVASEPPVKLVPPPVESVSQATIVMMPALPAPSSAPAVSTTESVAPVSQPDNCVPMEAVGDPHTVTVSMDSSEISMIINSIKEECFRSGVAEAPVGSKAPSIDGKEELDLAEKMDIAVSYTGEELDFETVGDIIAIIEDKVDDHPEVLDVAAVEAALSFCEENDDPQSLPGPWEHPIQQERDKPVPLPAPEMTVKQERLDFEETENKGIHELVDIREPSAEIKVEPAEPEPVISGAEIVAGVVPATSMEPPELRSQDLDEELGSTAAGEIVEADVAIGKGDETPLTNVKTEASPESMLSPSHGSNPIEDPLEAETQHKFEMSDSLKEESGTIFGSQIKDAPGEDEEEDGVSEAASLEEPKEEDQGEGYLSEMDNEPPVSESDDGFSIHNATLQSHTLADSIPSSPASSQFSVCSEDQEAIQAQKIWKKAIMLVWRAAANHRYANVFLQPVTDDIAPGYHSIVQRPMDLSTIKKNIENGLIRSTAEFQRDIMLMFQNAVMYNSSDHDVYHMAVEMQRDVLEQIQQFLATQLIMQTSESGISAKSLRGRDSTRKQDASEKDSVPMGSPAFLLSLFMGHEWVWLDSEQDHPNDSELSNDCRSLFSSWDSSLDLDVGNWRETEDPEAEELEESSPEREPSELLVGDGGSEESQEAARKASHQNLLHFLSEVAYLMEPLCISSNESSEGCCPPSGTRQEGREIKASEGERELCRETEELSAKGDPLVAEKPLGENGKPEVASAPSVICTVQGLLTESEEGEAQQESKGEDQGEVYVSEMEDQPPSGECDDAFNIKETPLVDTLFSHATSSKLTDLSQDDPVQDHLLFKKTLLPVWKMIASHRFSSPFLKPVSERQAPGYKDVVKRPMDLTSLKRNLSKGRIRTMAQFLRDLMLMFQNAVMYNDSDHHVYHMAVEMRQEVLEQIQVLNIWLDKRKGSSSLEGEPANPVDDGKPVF
Chain of UniProt P30837 (P30837 whole entry, looked up): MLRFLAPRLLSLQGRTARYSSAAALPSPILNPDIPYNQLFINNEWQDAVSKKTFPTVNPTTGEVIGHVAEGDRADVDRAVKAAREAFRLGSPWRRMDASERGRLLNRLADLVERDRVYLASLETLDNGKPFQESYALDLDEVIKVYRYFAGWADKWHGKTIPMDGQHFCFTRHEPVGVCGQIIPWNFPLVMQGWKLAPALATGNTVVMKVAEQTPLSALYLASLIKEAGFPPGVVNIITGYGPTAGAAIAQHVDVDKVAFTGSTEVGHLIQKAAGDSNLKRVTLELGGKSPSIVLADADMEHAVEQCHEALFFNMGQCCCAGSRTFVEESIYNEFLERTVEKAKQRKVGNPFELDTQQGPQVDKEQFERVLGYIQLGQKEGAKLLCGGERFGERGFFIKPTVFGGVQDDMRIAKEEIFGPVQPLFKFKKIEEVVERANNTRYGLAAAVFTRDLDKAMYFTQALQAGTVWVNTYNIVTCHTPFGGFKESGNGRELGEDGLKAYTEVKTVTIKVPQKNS
Chain of UniProt O60488 (O60488 whole entry, looked up): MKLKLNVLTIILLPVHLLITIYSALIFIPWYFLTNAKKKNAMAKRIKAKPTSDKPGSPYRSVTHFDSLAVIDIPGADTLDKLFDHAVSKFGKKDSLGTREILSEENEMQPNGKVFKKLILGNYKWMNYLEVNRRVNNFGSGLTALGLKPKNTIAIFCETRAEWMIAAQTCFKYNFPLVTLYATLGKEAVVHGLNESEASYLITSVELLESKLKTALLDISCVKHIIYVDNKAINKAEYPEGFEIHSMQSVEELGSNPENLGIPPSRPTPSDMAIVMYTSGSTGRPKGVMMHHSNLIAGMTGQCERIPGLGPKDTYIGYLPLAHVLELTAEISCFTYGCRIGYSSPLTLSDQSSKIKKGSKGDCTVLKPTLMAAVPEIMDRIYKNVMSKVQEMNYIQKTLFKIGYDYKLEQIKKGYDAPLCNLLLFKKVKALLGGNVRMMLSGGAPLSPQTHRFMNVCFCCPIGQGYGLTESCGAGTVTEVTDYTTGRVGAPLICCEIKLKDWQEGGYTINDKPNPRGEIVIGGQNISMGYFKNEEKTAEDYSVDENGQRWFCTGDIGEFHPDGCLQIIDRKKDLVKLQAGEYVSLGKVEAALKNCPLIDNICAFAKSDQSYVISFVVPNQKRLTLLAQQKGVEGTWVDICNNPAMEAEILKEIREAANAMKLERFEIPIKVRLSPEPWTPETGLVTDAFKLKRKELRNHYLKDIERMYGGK
Chain of UniProt Q9Y587 (Q9Y587 whole entry, looked up): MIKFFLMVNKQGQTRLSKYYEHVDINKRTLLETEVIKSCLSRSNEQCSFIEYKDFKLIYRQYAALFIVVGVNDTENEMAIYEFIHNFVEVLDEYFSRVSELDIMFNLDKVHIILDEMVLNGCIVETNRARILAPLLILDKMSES
Chain of UniProt Q9NUQ2 (Q9NUQ2 whole entry, looked up): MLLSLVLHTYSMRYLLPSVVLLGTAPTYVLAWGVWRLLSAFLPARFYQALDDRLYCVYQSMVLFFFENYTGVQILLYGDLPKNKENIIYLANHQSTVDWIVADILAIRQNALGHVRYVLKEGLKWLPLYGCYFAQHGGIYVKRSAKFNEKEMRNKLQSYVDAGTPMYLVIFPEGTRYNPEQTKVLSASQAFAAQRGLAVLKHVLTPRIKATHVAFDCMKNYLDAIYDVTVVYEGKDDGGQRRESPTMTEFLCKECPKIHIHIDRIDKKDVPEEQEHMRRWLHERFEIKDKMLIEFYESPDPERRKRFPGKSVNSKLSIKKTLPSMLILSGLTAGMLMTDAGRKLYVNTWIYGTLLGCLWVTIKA
Chain of UniProt P54252 (P54252 whole entry, looked up): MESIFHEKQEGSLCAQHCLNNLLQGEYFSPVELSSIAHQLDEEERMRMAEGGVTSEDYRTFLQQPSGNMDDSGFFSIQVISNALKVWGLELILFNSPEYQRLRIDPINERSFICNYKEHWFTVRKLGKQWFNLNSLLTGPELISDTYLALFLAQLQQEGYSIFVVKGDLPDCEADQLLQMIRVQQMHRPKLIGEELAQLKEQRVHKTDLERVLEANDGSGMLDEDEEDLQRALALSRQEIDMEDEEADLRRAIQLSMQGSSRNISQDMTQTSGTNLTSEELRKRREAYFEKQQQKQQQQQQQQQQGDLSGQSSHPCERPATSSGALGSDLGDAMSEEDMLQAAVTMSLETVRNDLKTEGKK
Chain of UniProt Q96BI3 (Q96BI3 whole entry, looked up): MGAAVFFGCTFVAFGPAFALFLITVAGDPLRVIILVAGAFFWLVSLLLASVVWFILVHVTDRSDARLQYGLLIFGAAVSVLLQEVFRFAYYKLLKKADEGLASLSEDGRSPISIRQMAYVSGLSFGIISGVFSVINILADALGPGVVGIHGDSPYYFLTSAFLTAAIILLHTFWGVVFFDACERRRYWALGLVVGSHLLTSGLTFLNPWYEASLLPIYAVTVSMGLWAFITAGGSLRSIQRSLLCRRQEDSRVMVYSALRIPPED

Target	log2 fold change (IRAK-1-4 Inhibitor I)	log2 fold change (ibrutinib)	log2 fold change [1]	log2 fold change (ralimetinib)	log2 fold change [2]	log2 fold change [3]	log2 fold change [4]	log2 fold change (pinometostat)	log2 fold change [5]	log2 fold change [6]
ARL6IP6 (UniProt Q8N6S5)	0.12	0.056	0.168	0.413 (active)	0	-0.049	-0.199	0.069	-0.014	0.02
AGPAT5 (UniProt Q9NUQ2)	0.047	0.003	0.062	-0.037	0.03	-0.163	0.002	0.007	-0.001	0.021
ANXA5 (UniProt P08758)	-0.013	-0.05	-0.019	-0.018	-0.006	-0.069	0.017	-0.026	0	0.032
ACP1 (UniProt P24666)	-0.027	-0.073	-0.083	–	-0.238	-0.071	–	0.107	-0.055	-0.087
ATRN (UniProt O75882)	-0.084	0.083	0.012	–	-0.02	0.033	–	0.079	-0.08	0.044
ATXN3 isoform 1 (UniProt P54252)	-0.031	0.028	0.065	0.018	–	-0.314	0.234	0.021	0.018	0.016
ARHGAP1 (UniProt Q07960)	0.025	-0.014	-0.049	-0.022	-0.014	0.162	0.023	0	-0.011	-0.014
ATXN7L3 isoform 2 (UniProt Q14CW9)	0.114	0.147	0.027	0.036	–	0.066	-0.053	0.093	0.018	–
APH1A (UniProt Q96BI3)	0.021	0.036	-0.076	–	–	-0.047	–	-0.056	0.028	-0.03
ADK (UniProt P55263)	0.08	0.034	0.184	0.246	-0.002	0.074	-0.058	0.016	-0.101	-0.001
AP4S1 (UniProt Q9Y587)	-0.061	-0.12	0.008	–	-0.079	0	–	-0.145	0.027	–
ALKBH4 (UniProt Q9NXW9)	0.009	-0.126	-0.07	0.017	-0.12	-0.086	-0.033	-0.065	–	-0.11
ARMC10 (UniProt Q8N2F6)	0.001	-0.018	-0.035	-0.003	-0.029	0.005	0.034	0.033	0.003	0
APOH (UniProt P02749)	0.13	0.155	0.211	-0.131	–	-0.067	0.119	-0.117	0.419	-0.126
ACSL4 (UniProt O60488)	-0.067	0.001	0	0.049	-0.237	-0.443 (active)	0.038	0.098	0.019	0
BECN1 (UniProt Q14457)	-0.003	-0.018	0.003	-0.004	-0.011	-0.031	-0.015	-0.032	-0.058	0.084
ADD3 (UniProt Q9UEY8)	0.063	0.025	-0.29 (active)	-0.011	0.008	0.097	0.018	-0.034	0.019	0.014
ABCA3 (UniProt Q99758)	-0.012	-0.051	-0.005	-0.096	-0.096	-0.007	-0.017	0.203	–	0.054
ALDH1B1 (UniProt P30837)	0.051	0.031	-0.009	-0.004	-0.072	0.132	-0.01	-0.022	-0.054	0.221
BRD8 isoform 2 (UniProt Q9H0E9)	0.028	0	0.036	-0.103	0.021	-0.003	0.093	0.01	–	-0.071
BDH2 (UniProt Q9BUT1)	-0.009	0.041	-0.073	-0.059	–	0.183	0.001	0.004	–	–
AARSD1 (UniProt Q9BTE6)	0.264	0.135	0.107	–	–	-0.13	–	0.041	-0.045	–
ABITRAM (UniProt Q9NX38)	0.041	0.005	-0.073	-0.088	-0.008	–	0.016	-0.025	0.049	0.001
